Experimental findings from paper PMC5700166 are described below.

What all share (test): protein-binding microarray (PBM); PBM: ~300 nM protein, 6 mM HEPES pH 7.8, 80 mM KCl, 0.5 mM EDTA, 0.5 mM EGTA, 6% glycerol, 35 ng/ul poly-dIdC, 1% milk, 1 h, room temperature; Ap Aiptasia and Nv Nematostella (sea anemones) / Co Capsaspora / Aq Amphimedon (sponge) / Dm Drosophila / Hu human; RHD is the Rel homology domain; high values mean tight binding
Details in all cases: dsDNA, one strand shown

The target in one test is T1, GST-Ap-NF-kB RHD (Exaiptasia pallida (Aiptasia), UniProt A0A913YAJ5 2-422).
T1 sequence: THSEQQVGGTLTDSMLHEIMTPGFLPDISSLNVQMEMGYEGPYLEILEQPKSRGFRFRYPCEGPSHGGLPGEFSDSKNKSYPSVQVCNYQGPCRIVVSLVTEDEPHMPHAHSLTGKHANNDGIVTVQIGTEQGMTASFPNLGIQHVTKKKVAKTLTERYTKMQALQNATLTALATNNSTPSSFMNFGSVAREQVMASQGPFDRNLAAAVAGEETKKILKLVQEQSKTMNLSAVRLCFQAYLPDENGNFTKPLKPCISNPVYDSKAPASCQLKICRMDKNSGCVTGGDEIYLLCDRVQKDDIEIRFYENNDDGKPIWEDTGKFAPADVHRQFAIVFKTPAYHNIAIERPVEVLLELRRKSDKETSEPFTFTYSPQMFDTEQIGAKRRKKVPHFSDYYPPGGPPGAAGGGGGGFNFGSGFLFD

For test [1], the target named is T2, GST-Nv-NF-kB (Cys allele) (Nematostella vectensis, UniProt E5G601 2-411).
T2 sequence: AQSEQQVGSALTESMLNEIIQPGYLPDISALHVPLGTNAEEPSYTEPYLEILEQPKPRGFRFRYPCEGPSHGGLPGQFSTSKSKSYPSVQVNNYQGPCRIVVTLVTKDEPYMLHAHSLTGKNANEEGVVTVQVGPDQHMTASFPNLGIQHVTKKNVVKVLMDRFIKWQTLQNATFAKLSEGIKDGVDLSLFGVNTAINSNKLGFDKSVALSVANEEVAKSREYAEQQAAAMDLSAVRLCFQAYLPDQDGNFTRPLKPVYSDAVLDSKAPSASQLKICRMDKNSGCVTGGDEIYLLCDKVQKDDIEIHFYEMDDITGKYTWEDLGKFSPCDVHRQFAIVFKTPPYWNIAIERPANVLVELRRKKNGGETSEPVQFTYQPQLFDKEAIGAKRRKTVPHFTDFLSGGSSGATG

Test [2] has as its target T3, GST-Nv-NF-kB (Ser allele) (Nematostella vectensis, UniProt A7UNT2 2-411).
T3 sequence: T2 sequence with Q21R, C66S, S207N, E215Q, V217A, E225K, A268E, D399E

The next test deals with T4, GST-Co-NF-kB (Capsaspora owczarzaki, UniProt F1ARL5 200-546).
T4 sequence: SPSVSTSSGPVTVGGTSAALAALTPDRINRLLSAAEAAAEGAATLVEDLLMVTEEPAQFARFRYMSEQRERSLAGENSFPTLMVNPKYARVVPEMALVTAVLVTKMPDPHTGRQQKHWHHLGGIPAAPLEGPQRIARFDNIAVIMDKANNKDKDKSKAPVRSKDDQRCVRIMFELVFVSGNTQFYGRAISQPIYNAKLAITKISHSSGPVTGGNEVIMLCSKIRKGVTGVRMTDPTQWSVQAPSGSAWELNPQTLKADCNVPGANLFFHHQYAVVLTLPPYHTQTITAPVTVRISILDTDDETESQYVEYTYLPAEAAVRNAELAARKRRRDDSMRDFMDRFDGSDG

The target of a further test is T5, GST-Dm-Relish (Drosophila melanogaster, UniProt Q94527 99-473).
T5 sequence: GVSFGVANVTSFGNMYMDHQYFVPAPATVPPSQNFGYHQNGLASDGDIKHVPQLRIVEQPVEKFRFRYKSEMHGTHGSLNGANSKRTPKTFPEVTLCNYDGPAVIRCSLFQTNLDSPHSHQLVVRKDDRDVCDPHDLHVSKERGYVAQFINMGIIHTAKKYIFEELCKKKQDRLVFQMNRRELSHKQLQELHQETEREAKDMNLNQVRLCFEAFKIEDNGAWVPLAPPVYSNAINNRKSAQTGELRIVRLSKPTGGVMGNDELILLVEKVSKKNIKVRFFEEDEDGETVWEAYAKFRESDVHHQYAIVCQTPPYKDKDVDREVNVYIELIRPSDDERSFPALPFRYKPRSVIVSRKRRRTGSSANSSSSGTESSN

For another test, the target named is T6, GST-Aq-NF-kB (Amphimedon queenslandica, UniProt A9Y5G7 2-389).
T6 sequence: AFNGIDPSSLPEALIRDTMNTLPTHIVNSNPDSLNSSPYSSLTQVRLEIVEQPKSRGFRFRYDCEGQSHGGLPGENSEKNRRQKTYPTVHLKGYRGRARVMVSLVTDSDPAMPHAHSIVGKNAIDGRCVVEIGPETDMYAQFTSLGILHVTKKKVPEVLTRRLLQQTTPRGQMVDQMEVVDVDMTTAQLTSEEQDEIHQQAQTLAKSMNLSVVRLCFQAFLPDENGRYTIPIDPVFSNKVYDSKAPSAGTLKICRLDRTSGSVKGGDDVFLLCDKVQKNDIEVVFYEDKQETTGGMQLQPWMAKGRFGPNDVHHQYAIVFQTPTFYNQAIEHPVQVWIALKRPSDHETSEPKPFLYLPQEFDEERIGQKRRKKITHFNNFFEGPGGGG

A further test has as its target GST-Hu-p50 (Homo sapiens, UniProt P19838 7-356).

Numbering of substitutions follows the chain as printed.

Sequence of GST-Hu-p50 (P19838 7-356): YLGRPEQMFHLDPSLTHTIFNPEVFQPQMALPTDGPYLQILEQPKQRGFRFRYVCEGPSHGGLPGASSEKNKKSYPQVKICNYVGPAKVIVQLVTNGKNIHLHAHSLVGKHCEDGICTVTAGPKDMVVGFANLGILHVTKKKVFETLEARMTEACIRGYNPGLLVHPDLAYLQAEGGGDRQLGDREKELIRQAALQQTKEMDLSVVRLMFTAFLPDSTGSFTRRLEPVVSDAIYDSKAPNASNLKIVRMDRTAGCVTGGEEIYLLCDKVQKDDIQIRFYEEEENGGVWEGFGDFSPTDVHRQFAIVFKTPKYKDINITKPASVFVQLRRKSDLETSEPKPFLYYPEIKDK

For the sequence “CCGATTAACATCAGAGATTTCCCTGATGTTAATCGGGTCTTGATTCGCTTGACGCTGCTG”, the binding signal with GST-Ap-NF-kB RHD amounted to 3.94 z-score; in test [1] it was 5.69 z-score; in test [2], 6.13 z-score; with GST-Co-NF-kB, 3.92 z-score; with GST-Dm-Relish, 2.1 z-score; with GST-Aq-NF-kB it was 5.48 z-score. In the test with GST-Hu-p50, this sequence displayed a binding signal of 4.51 z-score.
“CCGATTAACATCAGGGGAACCCATGATGTTAATCGGGTCTTGATTCGCTTGACGCTGCTG”: the binding signal with GST-Ap-NF-kB RHD came to 7.48 z-score; in test [1], 5.77 z-score; in test [2], 6.55 z-score; with GST-Co-NF-kB it was 4.47 z-score; in the test with GST-Dm-Relish it was 8.55 z-score; in the test with GST-Aq-NF-kB, 4.7 z-score. In the test with GST-Hu-p50, this sequence showed a binding signal of 4.58 z-score.
Turning to “CCGATTAACATCAGGGGGATATATGATGTTAATCGGGTCTTGATTCGCTTGACGCTGCTG”, the binding signal in the test with GST-Ap-NF-kB RHD was found to be 6.45 z-score; in test [1] it was 5.67 z-score; in test [2] it was 6.14 z-score; in the test with GST-Co-NF-kB, 6.72 z-score; with GST-Dm-Relish it was 4.91 z-score; with GST-Aq-NF-kB, 5.58 z-score. This sequence also showed a binding signal with GST-Hu-p50 of 5.49 z-score.
On to “CCGATTAACATCAAAAAATCCCGTGATGTTAATCGGGTCTTGATTCGCTTGACGCTGCTG”, for which the binding signal with GST-Ap-NF-kB RHD stood at 5.57 z-score; in test [1] it was 6.22 z-score; in test [2], 5.2 z-score; with GST-Co-NF-kB, 2.99 z-score; with GST-Dm-Relish, 8.31 z-score; in the test with GST-Aq-NF-kB it was 6.71 z-score. Besides, the binding signal with GST-Hu-p50 came out at 4.97 z-score.
For the sequence “CCGATTAACATCACGGGAAATCCTGATGTTAATCGGGTCTTGATTCGCTTGACGCTGCTG”, the binding signal with GST-Ap-NF-kB RHD is 5.03 z-score; in test [1] it was 6.03 z-score; in test [2], 5.29 z-score; with GST-Co-NF-kB, 4.57 z-score; in the test with GST-Dm-Relish it was 6.3 z-score; with GST-Aq-NF-kB, 6.18 z-score. For the same sequence, the binding signal in the test with GST-Hu-p50 was 3.91 z-score.
Consider “CCGATTAACATCAGGGGGCTTTATGATGTTAATCGGGTCTTGATTCGCTTGACGCTGCTG”, for which the binding signal with GST-Ap-NF-kB RHD came to 5.16 z-score; in test [1], 5.53 z-score; in test [2], 4.34 z-score; in the test with GST-Co-NF-kB, 1.85 z-score; in the test with GST-Dm-Relish it was 6.23 z-score; with GST-Aq-NF-kB, 5.44 z-score. The sequence further had a binding signal in the test with GST-Hu-p50 of 5.71 z-score.
Turning to “CCGATTAACATCAAGAAATTCCCTGATGTTAATCGGGTCTTGATTCGCTTGACGCTGCTG”, the binding signal with GST-Ap-NF-kB RHD worked out at 5.84 z-score; in test [1], 8.19 z-score; in test [2], 8.01 z-score; with GST-Co-NF-kB, 4.57 z-score; in the test with GST-Dm-Relish, 5.32 z-score; in the test with GST-Aq-NF-kB it was 6.81 z-score. The sequence also had a binding signal with GST-Hu-p50 of 5.84 z-score.
Consider “CCGATTAACATCAAAATCCCCCATGATGTTAATCGGGTCTTGATTCGCTTGACGCTGCTG”, for which the binding signal in the test with GST-Ap-NF-kB RHD was 9.1 z-score; in test [1], 9.28 z-score; in test [2], 10.2 z-score; with GST-Co-NF-kB it was 6.67 z-score; with GST-Dm-Relish, 8.88 z-score; in the test with GST-Aq-NF-kB, 7.37 z-score. The binding signal in the test with GST-Hu-p50 is 7.45 z-score.
With “CCGATTAACATCAGAACTCCCCCTGATGTTAATCGGGTCTTGATTCGCTTGACGCTGCTG”, the binding signal stood at 7.91 z-score in the test with GST-Ap-NF-kB RHD; 6.48 z-score in test [1]; 7.12 z-score in test [2]; 6.15 z-score with GST-Co-NF-kB; 5.58 z-score with GST-Dm-Relish; 6.48 z-score with GST-Aq-NF-kB. In the test with GST-Hu-p50, the binding signal worked out at 7.11 z-score.
For “CCGATTAACATCAGGGGACATTATGATGTTAATCGGGTCTTGATTCGCTTGACGCTGCTG”, the binding signal with GST-Ap-NF-kB RHD came out at 5.74 z-score; in test [1], 5.19 z-score; in test [2] it was 5.89 z-score; with GST-Co-NF-kB, 4.2 z-score; in the test with GST-Dm-Relish, 3.51 z-score; with GST-Aq-NF-kB it was 4.62 z-score. This sequence also gave a binding signal in the test with GST-Hu-p50 of 4.63 z-score.
In the case of “CCGATTAACATCACGTAATTCCCTGATGTTAATCGGGTCTTGATTCGCTTGACGCTGCTG”, the binding signal with GST-Ap-NF-kB RHD turned out to be 3.45 z-score; in test [1], 4.96 z-score; in test [2], 5.01 z-score; with GST-Co-NF-kB, 4.02 z-score; in the test with GST-Dm-Relish it was 6.81 z-score; with GST-Aq-NF-kB, 4.89 z-score. The binding signal with GST-Hu-p50 was determined as 3.49 z-score.
For the sequence “CCGATTAACATCACGTTTCCCCCTGATGTTAATCGGGTCTTGATTCGCTTGACGCTGCTG”, the binding signal in the test with GST-Ap-NF-kB RHD worked out at 6.91 z-score; in test [1] it was 6.46 z-score; in test [2] it was 9.03 z-score; in the test with GST-Co-NF-kB, 9.58 z-score; with GST-Dm-Relish it was 2.71 z-score; in the test with GST-Aq-NF-kB it was 5.17 z-score. The sequence also displayed a binding signal with GST-Hu-p50 of 6.64 z-score.
